Data taken from PubChem BioAssay (Tox21).
Inconclusive results are not listed. Where a call stands in place of a potency, no number is given. The source made the active and inactive calls. Unless noted, calls come from the whole dose curve; as a rule, active = well fitted curve in the direction sought with a large enough effect in the repeat runs; inconclusive = weak or mixed curves; inactive = no such curve, though single readings can be large; an effect the other way counts as inactive or inconclusive.

Tests used:
[1] = qHTS assay to identify small molecule agonists of the peroxisome proliferator-activated receptor delta (PPARd) signaling pathway - cell viability counter screen (AID 743211); note: nearly all actives have a fitted effect of over 55% in size; note: potency is the fitted concentration of half-maximal effect
Summary of the method: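 qHTS cell viability: PPARd-bla HEK293H; 17 h cpd, 37C; CellTiter-Glo, luminescence at 30 min RT.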

[2] = qHTS assay to identify small molecule antagonists of the peroxisome proliferator-activated receptor delta (PPARd) signaling pathway - cell viability counter screen (AID 743213); note: nearly all actives have a fitted effect of over 50% in size; note: potency is the fitted concentration of half-maximal effect
Summary of the method: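 Luminescence from CellTiter-Glo, added after the bla read and incubated 30 min at room temperature, gives viability of HEK293H PPARd-bla cells exposed to compounds for 17 h at 37 C with 300 nM L165041.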

[3] = qHTS assay to identify small molecule agonists of the farnesoid-X-receptor (FXR) signaling pathway - cell viability counter screen (AID 743218); note: nearly all actives have a fitted effect of over 45% in size; note: potency is the fitted concentration of half-maximal effect
Summary of the method: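 Cells were seeded, left 5 h at 37 C and 5% CO2, then dosed with compound in DMSO for 16 h. After the beta-lactamase FRET read, CellTiter-Glo was added and luminescence measured 30 min later.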

[4] = biological target: Bile acid receptor (Homo sapiens) (UniProt Q96RI1); assay: qHTS assay to identify small molecule agonists of the farnesoid-X-receptor (FXR) signaling pathway (AID 743220; active = well fitted activation curve with a large enough effect in the signal ratio in the repeat runs, not every such curve was filed as active; the % refers to the signal ratio)
Sequence of Bile acid receptor (Homo sapiens) (Q96RI1 whole entry, looked up): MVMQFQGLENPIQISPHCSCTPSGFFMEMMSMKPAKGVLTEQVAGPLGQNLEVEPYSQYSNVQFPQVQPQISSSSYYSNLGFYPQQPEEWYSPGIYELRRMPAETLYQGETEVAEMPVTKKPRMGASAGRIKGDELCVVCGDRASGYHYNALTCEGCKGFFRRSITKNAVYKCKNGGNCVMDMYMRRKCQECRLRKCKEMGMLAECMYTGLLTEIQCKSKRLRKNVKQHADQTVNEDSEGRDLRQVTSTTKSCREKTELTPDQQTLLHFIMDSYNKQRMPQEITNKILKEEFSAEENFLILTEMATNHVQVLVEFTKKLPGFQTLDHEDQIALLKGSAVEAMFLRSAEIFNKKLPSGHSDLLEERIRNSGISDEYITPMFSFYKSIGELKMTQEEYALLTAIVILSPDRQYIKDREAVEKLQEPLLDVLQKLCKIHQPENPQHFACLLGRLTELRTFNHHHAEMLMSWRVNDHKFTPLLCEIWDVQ
Summary of the method: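 FXR-UAS-bla HEK 293T cells carrying a UAS-driven beta-lactamase reporter were plated for 5 h at 37C/5% CO2, then exposed to DMSO-dissolved Tox21 10K compounds for 16 h at 37C. A LiveBLAzer B/G FRET substrate was loaded for 2 h at room temperature before fluorescence reading.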

[5] = qHTS assay to identify small molecule antagonists of the farnesoid-X-receptor (FXR) signaling pathway - cell viability counter screen (AID 743221; active = well fitted cell-killing curve with a large enough effect in the repeat runs, not every such curve was filed as active; note: nearly all actives have a fitted effect of over 50% in size; note: potency is the fitted concentration of half-maximal effect)
Summary of the method: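 After a 5 h settling period, FXR-bla HEK 293T cells receive compound and chenodeoxycholic acid (50 uM final) and incubate 16 h at 37 C; CellTiter-Glo luminescence, read after 30 min at room temperature, reports cell viability.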

[6] = qHTS assay to identify small molecule agonists of the vitamin D receptor (VDR) signaling pathway - cell viability counter screen (AID 743224); note: nearly all actives have a fitted effect of over 50% in size; note: potency is the fitted concentration of half-maximal effect
Summary of the method: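 Cells: VDR-bla, 2,000/well, settled 4 h. Treatment: compounds in DMSO, 16 h, 37C/5% CO2. Readout: CellTiter-Glo luminescence after 30 min RT.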

[7] = qHTS assay to identify small molecule agonists of the NFkB signaling pathway - cell viability counter screen (AID 1159515; calls by dose curve; note: nearly all actives have a fitted effect of over 55% in size; note: potency is the fitted concentration of half-maximal effect)
Summary of the method: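 Cells are seeded (2,000 NFkB-bla ME-180 per well), rested overnight, and dosed with DMSO-dissolved compounds for 5 hr at 37 C. Viability is then read by CellTiter-Glo luminescence after 30 min at room temperature.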

[8] = qHTS assay to identify small molecule agonists of the endoplasmic reticulum stress response signaling pathway - cell viability counter screen (AID 1159517; calls by dose curve; note: nearly all actives have a fitted effect of over 50% in size; note: potency is the fitted concentration of half-maximal effect)
Summary of the method: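 After overnight attachment, ESRE-bla HeLa cells were treated with Tox21 library compounds for 5 hr. CellTiter-Glo luminescence, read 30 min post-addition at room temperature, reported viability.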

[9] = qHTS assay to identify small molecule antagonists of the retinoid-related orphan receptor gamma (ROR-gamma) signaling pathway - cell viability counter screen (AID 1159520); note: nearly all actives have a fitted effect of over 50% in size; note: potency is the fitted concentration of half-maximal effect
Summary of the method: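 Cytotoxicity was read from cellular ATP (CellTiter-Glo luminescence) after 16 hr at 37 C with 1 uM doxycycline induction. The inducer was added 2 hr after compound transfer to Tet-on ROR gamma CHO cells.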

[10] = biological target: Nuclear receptor ROR-gamma (Homo sapiens) (UniProt P51449); assay: qHTS assay to identify small molecule antagonists of the retinoid-related orphan receptor gamma (ROR-gamma) signaling pathway (AID 1159521; note: nearly all actives have a fitted effect of over 50% in size; note: potency is the fitted concentration of half-maximal effect)
Summary of the method: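 Decreased RORE-driven luciferase luminescence indicates antagonism. Tet-on RORγ CHO cells received compound, then 1 uM final doxycycline 2 h later; signal read after 16 h incubation.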

[11] = qHTS assay to identify small molecule agonists of the AP-1 signaling pathway - cell viability counter screen (AID 1159525; calls by dose curve; note: nearly all actives have a fitted effect of over 55% in size; note: potency is the fitted concentration of half-maximal effect)
Summary of the method: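 Intracellular ATP by Cell Titer Glo luminescence (30 min, RT) in the same ME-180 AP-1-bla wells after the 5 h compound exposure at 37 °C. Normalised to tetra n-octyl ammonium bromide and DMSO controls.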

[12] = biological target: Peroxisome proliferator-activated receptor delta (Homo sapiens) (UniProt Q03181); assay: qHTS assay to identify small molecule agonists of the peroxisome proliferator-activated receptor delta (PPARd) signaling pathway (AID 743212; calls by dose curve)
Sequence of Peroxisome proliferator-activated receptor delta (Homo sapiens) (Q03181 whole entry, looked up): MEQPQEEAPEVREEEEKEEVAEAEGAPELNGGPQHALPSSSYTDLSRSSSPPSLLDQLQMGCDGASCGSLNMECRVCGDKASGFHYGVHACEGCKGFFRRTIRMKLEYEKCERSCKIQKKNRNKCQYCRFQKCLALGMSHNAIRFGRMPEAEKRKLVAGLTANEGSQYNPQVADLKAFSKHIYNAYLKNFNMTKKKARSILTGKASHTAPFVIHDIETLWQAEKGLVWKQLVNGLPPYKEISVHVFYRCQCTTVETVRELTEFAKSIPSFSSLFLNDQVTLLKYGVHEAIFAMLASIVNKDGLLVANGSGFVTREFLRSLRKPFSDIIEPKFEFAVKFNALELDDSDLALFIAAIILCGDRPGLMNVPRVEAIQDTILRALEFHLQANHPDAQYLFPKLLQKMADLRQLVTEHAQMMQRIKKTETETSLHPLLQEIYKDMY
Summary of the method: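 Steps: seed PPARd-bla HEK293H cells; incubate 5 h, 37 C, 5% CO2; add compounds in DMSO; incubate, 37 C; add LiveBLAzer B/G FRET substrate; hold 2 h at room temperature; measure fluorescence.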

[13] = biological target: Peroxisome proliferator-activated receptor delta (Homo sapiens) (UniProt Q03181); assay: qHTS assay to identify small molecule antagonists of the peroxisome proliferator-activated receptor delta (PPARd) signaling pathway (AID 743215; active = well fitted inhibition curve with a large enough effect in the signal ratio in the repeat runs, not every such curve was filed as active; the % refers to the signal ratio;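 note: cells stimulated with agonist L165041 at 300 nM final during compound exposure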; note: potency is the fitted concentration of half-maximal effect)
Summary of the method: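 Cells: HEK293H with a UAS-driven beta-lactamase reporter responsive to PPARd. Compounds were co-added with L165041 (300 nM, final) and incubated 17 h at 37 C before a 2 h room-temperature FRET substrate step and fluorescence reading.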

[14] = qHTS assay to identify small molecule antagonists of the vitamin D receptor (VDR) signaling pathway - cell viability counter screen (AID 743225); note: nearly all actives have a fitted effect of over 50% in size; note: potency is the fitted concentration of half-maximal effect
Summary of the method: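 Parallel cytotoxicity test: VDR-UAS-bla HEK 293T, 3 nM (final) 1-alpha,25-dihydroxyvitamin D3 with test compound, 16 h, 37C. Endpoint is CellTiter-Glo luminescence in the same wells.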

[15] = biological target: Bile acid receptor (Homo sapiens) (UniProt Q96RI1); assay: qHTS assay to identify small molecule antagonists of the farnesoid-X-receptor (FXR) signaling pathway (AID 743217; active = well fitted inhibition curve with a large enough effect in the signal ratio in the repeat runs, not every such curve was filed as active; the % refers to the signal ratio; note: potency is the fitted concentration of half-maximal effect)
Summary of the method: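 Cells carrying a UAS-driven beta-lactamase reporter (GeneBLAzer FXR-UAS-bla HEK 293T) were plated and rested 5 h at 37 °C. Compounds in DMSO were added alongside chenodeoxycholic acid agonist at 50 uM final and left 16 h at 37 °C before FRET substrate readout.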

[16] = biological target: Vitamin D3 receptor (Homo sapiens) (UniProt P11473); assay: qHTS assay to identify small molecule agonists of the vitamin D receptor (VDR) signaling pathway (AID 743222; calls by dose curve)
Sequence of Vitamin D3 receptor (Homo sapiens) (P11473 whole entry, looked up): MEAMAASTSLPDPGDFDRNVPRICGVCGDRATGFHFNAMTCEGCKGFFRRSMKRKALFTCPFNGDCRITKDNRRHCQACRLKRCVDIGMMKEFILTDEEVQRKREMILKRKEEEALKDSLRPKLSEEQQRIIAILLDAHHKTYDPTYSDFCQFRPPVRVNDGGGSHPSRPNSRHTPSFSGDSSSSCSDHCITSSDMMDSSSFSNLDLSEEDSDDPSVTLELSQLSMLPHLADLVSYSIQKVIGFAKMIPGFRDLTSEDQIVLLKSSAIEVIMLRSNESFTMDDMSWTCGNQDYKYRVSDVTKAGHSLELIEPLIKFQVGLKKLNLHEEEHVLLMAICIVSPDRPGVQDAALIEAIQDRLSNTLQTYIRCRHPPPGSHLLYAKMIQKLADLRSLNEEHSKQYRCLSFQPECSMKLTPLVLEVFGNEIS
Summary of the method: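 Cells carrying a VDR-driven beta-lactamase reporter are seeded at 2,000 per well and rested 4 h. Compounds in DMSO are added for 16 h at 37C, and FRET substrate fluorescence is measured after 2 h at room temperature.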

[17] = biological target: Vitamin D3 receptor (Homo sapiens) (UniProt P11473); assay: qHTS assay to identify small molecule antagonists of the vitamin D receptor (VDR) signaling pathway (AID 743223; active = well fitted inhibition curve with a large enough effect in the signal ratio in the repeat runs, not every such curve was filed as active; the % refers to the signal ratio; note: potency is the fitted concentration of half-maximal effect)
Summary of the method: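 Reporter line VDR-bla; stimulus 1alpha,25-(OH)2 vitamin D3, 3 nM final; compound co-addition, 16 h 37C/5% CO2; LiveBLAzer B/G substrate 2 h RT; fluorescence intensity.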

[18] = biological target: Retinoic acid receptor RXR-alpha (Homo sapiens) (UniProt P19793); assay: qHTS assay to identify small molecule agonists of the RXR signaling pathway (AID 1159527; calls by dose curve; note: nearly all actives have a fitted effect of over 35% in size; note: potency is the fitted concentration of half-maximal effect)
Sequence of Retinoic acid receptor RXR-alpha (Homo sapiens) (P19793 whole entry, looked up): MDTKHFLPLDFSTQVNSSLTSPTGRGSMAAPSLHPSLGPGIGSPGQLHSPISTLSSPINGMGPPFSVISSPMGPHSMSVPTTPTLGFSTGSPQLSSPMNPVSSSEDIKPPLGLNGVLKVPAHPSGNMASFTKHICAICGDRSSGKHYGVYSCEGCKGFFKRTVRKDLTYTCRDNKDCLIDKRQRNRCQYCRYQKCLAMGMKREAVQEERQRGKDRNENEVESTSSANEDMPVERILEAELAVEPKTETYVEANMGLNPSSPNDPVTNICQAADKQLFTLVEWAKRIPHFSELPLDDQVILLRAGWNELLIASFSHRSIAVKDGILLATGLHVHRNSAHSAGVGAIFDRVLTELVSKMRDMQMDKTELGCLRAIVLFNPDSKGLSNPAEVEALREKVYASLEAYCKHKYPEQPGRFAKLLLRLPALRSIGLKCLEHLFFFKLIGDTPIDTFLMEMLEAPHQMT
Summary of the method: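 16 hr incubation of compound-treated RXR-alpha-UAS-bla HEK 293T cells (2% charcoal-stripped FBS, 37 C) preceded a 2 hr room-temperature LiveBLAzer FRET substrate step and blue/green fluorescence measurement.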

Structure (SMILES)	Potency [1]	Potency [2]	Potency [3]	Potency [4]	Potency [5]	Potency [6]	Potency [7]	Potency [8]	Potency [9]	Potency [10]	Potency [11]	Potency [12]	Potency [13]	Potency [14]	Potency [15]	Potency [16]	Potency [17]	Potency [18]
CCN(C(=O)c1cc(C)cc(OC[C@H](C)Nc2ccncc2)c1)C(C)C	inactive	inactive	inactive	inactive	inactive	inactive	inactive	inactive	inactive	inactive	inactive	–	–	–	–	–	–	–
Cc1[nH]nc2c1N=C(c1ccccc1Cl)c1cc([N+](=O)[O-])ccc1N2	5.49 µM (active)	–	24.5 µM (active)	–	inactive	5.49 µM (active)	inactive	43.6 µM (active)	54.5 µM (active)	21.7 µM (active)	30.9 µM (active)	inactive	24.5 µM (active)	21.9 µM (active)	–	–	–	–
COCCCC/C(=N\OCCN)c1ccc(C(F)(F)F)cc1	23.7 µM (active)	inactive	–	inactive	–	inactive	inactive	inactive	inactive	inactive	inactive	inactive	inactive	–	inactive	inactive	–	–
CCCCCCCC[P+](CCCCCCCC)(CCCCCCCC)CCCCCCCC	5.46 µM (active)	7.71 µM (active)	8.65 µM (active)	–	17.3 µM (active)	–	5.46 µM (active)	13.7 µM (active)	6.82 µM (active)	1.71 µM (active)	12.2 µM (active)	–	–	13.7 µM (active)	–	–	19.4 µM (active)	–
CCCCCCCCCCCCCC[P+](CCCC)(CCCC)CCCC (tested in a mixture with another compound)	inactive	–	17.5 µM (active)	–	22 µM (active)	inactive	22 µM (active)	22 µM (active)	15.4 µM (active)	4.89 µM (active)	12.4 µM (active)	inactive	–	–	–	inactive	inactive	–
CCOC(=O)O[C@]1(C(=O)OCCl)CC[C@H]2[C@@H]3CCC4=CC(=O)C=C[C@]4(C)[C@H]3[C@@H](O)C[C@@]21C	inactive	inactive	inactive	–	inactive	inactive	inactive	inactive	inactive	inactive	inactive	–	–	inactive	inactive	–	inactive	inactive
COc1cc(/C=C/C(=O)O[C@H]2CC[C@]34C[C@]35CC[C@]3(C)[C@@H]([C@H](C)CCC=C(C)C)CC[C@@]3(C)[C@@H]5CC[C@H]4C2(C)C)ccc1O	inactive	inactive	inactive	inactive	inactive	inactive	inactive	inactive	inactive	inactive	inactive	inactive	inactive	inactive	inactive	–	inactive	inactive
Cc1cc(O)c(Cl)c(C)c1Cl	43.6 µM (active)	–	49 µM (active)	–	49 µM (active)	43.6 µM (active)	54.9 µM (active)	54.9 µM (active)	inactive	inactive	inactive	–	–	38.9 µM (active)	49 µM (active)	inactive	–	inactive
CC(C)CCCCCCCCCCCCCCC(=O)O	–	inactive	inactive	–	inactive	inactive	inactive	inactive	68.6 µM (active)	54.5 µM (active)	24.5 µM (active)	–	–	inactive	–	–	–	11 µM (active)
O=c1[nH]sc2ccccc12	17.4 µM (active)	17.4 µM (active)	49 µM (active)	–	49 µM (active)	–	49 µM (active)	54.9 µM (active)	21.7 µM (active)	17.2 µM (active)	34.7 µM (active)	–	–	–	–	inactive	–	–
CC1=NC(C)OC1C (stereo not drawn)	inactive	inactive	–	–	inactive	inactive	inactive	inactive	inactive	inactive	inactive	–	–	inactive	–	–	–	inactive
CC(C)c1ccc2c(c1)CC[C@H]1[C@](C)(CN)CCC[C@]21C	11 µM (active)	21.9 µM (active)	12.3 µM (active)	–	54.9 µM (active)	–	19.5 µM (active)	9.77 µM (active)	30.6 µM (active)	30.6 µM (active)	54.9 µM (active)	–	–	43.6 µM (active)	–	–	49 µM (active)	–
O=C(NO)C1(NS(=O)(=O)c2ccc(Oc3ccc(F)cc3)cc2)CCOCC1	inactive	inactive	inactive	–	inactive	inactive	inactive	inactive	inactive	inactive	inactive	inactive	–	inactive	–	–	inactive	–
CCCCCCCCCCCCc1ccc(O)cc1	24.5 µM (active)	24.5 µM (active)	34.7 µM (active)	–	43.6 µM (active)	12.3 µM (active)	24.5 µM (active)	21.9 µM (active)	30.6 µM (active)	24.3 µM (active)	17.4 µM (active)	–	–	–	–	–	13.8 µM (active)	–
Cc1cc(O)c2ccccc2c1O	10.6 µM (active)	10.6 µM (active)	13.3 µM (active)	–	23.7 µM (active)	7.5 µM (active)	13.4 µM (active)	16.9 µM (active)	7.5 µM (active)	11.9 µM (active)	10.7 µM (active)	–	10.6 µM (active)	13.4 µM (active)	16.8 µM (active)	–	–	–
